Some test systems named below: NCI-H23 lung; NCI-H226 lung; NCI-H322M lung; HOP-62 NSCLC; NCI-H460 lung; HOP-92 NSCLC; NCI-H522 lung; A549/ATCC NSCLC; 786-0 renal; COLO 205 colon; DU-145 prostate; K-562 leukemia; MALME-3M melanoma; MDA-MB-231 breast; RXF 393 renal; SF-268 CNS; SF-295 CNS; SF-539 CNS; UACC-257 melanoma; M14 melanoma.
Common to all, as to experiment: NCI-60 one-dose screen, 48 h (100 = growth as untreated, 0 = no growth, -100 = all killed)
Holding throughout (conditions): 10 µM unless noted

Growth data for 7 compounds are collected here from PubChem BioAssay (NCI).

About 83,000 compounds went through this panel and 20% of them were active in at least one assay; those are over-represented in the sample as a whole.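 Each cell line was grown in a 96-well plate and treated with one concentration of compound for 48 hours. Values below 10 were considered active.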 Values without a mark were called inactive. The source made the active and inactive calls.

As for `CCC1S/C(=N\N=C(/C)c2ccc[nH]2)N(c2ccccc2)C1=O` (stereo not given), the growth was 98.8% in the assay with NCI-H23 lung; 132% in the assay on NCI-H226 lung; 90.8% in the assay with NCI-H322M lung; 108% in the assay on HOP-62 NSCLC; 104% in the assay with NCI-H460 lung; 70.5% in the assay with HOP-92 NSCLC. Further, the growth in the assay with NCI-H522 lung is 27.2%; in the assay on A549/ATCC NSCLC it was 82.6%; with 786-0 renal it was 117%; in the assay with COLO 205 colon, 127%; in the assay with DU-145 prostate, 122%; with K-562 leukemia it was 72.8%. Also, the growth with MALME-3M melanoma is 85.5%; in the assay on MDA-MB-231 breast, 100%; with RXF 393 renal, 91.4%; with SF-268 CNS, 109%; in the assay with SF-295 CNS it was 120%; with SF-539 CNS, 119%. Further, the growth was 104% in the assay on UACC-257 melanoma and 115% in the assay on M14 melanoma.
As to `CSc1cccc(NC(=O)Nc2nc3c(C)cccc3s2)c1`, the growth is 90.2% with NCI-H23 lung; 83.2% with NCI-H226 lung; 102% with NCI-H322M lung; 87.4% with HOP-62 NSCLC; 97.6% in the assay with NCI-H460 lung; 86.6% in the assay on HOP-92 NSCLC. Besides, the growth was 77.6% in the assay on NCI-H522 lung; 95.1% in the assay on A549/ATCC NSCLC; 96.2% in the assay with 786-0 renal; 120% with COLO 205 colon; 114% in the assay on DU-145 prostate; 89.8% in the assay with K-562 leukemia. Besides, the growth in the assay with MALME-3M melanoma is 93.5%; in the assay on MDA-MB-231 breast it was 116%; with RXF 393 renal, 104%; with SF-268 CNS, 104%; in the assay on SF-295 CNS, 97.3%; in the assay with SF-539 CNS, 89.3%. Further, the growth with UACC-257 melanoma was 98.7%; in the assay with M14 melanoma, 98%.
For `COc1cc2c(cc1OCCCOc1cc3c(cc1OC)C(=O)N1CC(F)(F)C[C@H]1C=N3)N=C[C@@H]1CC(F)(F)CN1C2=O`, the growth in the assay with NCI-H23 lung is 5.01% (active); in the assay on NCI-H226 lung, -20.1% (active); in the assay on NCI-H322M lung it was 29%; with HOP-62 NSCLC it was 11.1%; in the assay with NCI-H460 lung it was 7.32% (active); in the assay on HOP-92 NSCLC, -35.4% (active). Further, the growth is -26.4% (active) in the assay on NCI-H522 lung; 36.1% in the assay with A549/ATCC NSCLC; -22.8% (active) in the assay on 786-0 renal; 3.85% (active) with COLO 205 colon; 17% with DU-145 prostate; 9.11% (active) with K-562 leukemia. For the same compound, the growth is -57.6% (active) in the assay on MALME-3M melanoma; 16% in the assay with MDA-MB-231 breast; -65.5% (active) with RXF 393 renal; 30.4% with SF-268 CNS; 8.54% (active) in the assay on SF-295 CNS; -27.9% (active) in the assay with SF-539 CNS. Moreover, the values for the growth in the assay on UACC-257 melanoma and with M14 melanoma were 34.9% and -0.895% (active), respectively.
For the compound `CCCCCCCc1n(Cc2ccc3ccccc3c2)c2ccccc2[n+]1Cc1ccc2ccccc2c1`, the growth in the assay with NCI-H23 lung was -76.9% (active); in the assay with NCI-H226 lung, -70.8% (active); with NCI-H322M lung, -86% (active); in the assay with HOP-62 NSCLC, -70.6% (active); in the assay with NCI-H460 lung, -73% (active); in the assay with HOP-92 NSCLC, -84.4% (active). Further, the growth is -81.1% (active) in the assay on NCI-H522 lung; -77.5% (active) in the assay with A549/ATCC NSCLC; -65.1% (active) in the assay on 786-0 renal; -75.8% (active) in the assay with COLO 205 colon; -94.7% (active) in the assay with DU-145 prostate; -67.3% (active) with K-562 leukemia. Further, the growth in the assay with MALME-3M melanoma was -67.2% (active); with MDA-MB-231 breast it was -81.2% (active); in the assay with RXF 393 renal it was -72.1% (active); in the assay on SF-268 CNS, -74.9% (active); with SF-295 CNS, -92% (active); with SF-539 CNS it was -88.9% (active). Further, the growth is -76.5% (active) in the assay with UACC-257 melanoma and -72% (active) in the assay with M14 melanoma.
For the compound `O=C(CCc1nnc2sc(OCc3ccccc3)nn12)c1nc2ccc([N+](=O)[O-])cc2[nH]1`, the growth is 84.6% in the assay on NCI-H23 lung; 94.8% with NCI-H226 lung; 93.3% with NCI-H322M lung; 102% in the assay with HOP-62 NSCLC; 105% in the assay with NCI-H460 lung; 106% in the assay on HOP-92 NSCLC. In addition, the growth in the assay with NCI-H522 lung was 79.2%; with A549/ATCC NSCLC, 94.3%; in the assay with 786-0 renal, 108%; with COLO 205 colon, 99.5%; with DU-145 prostate, 103%; in the assay on K-562 leukemia it was 87.7%. Moreover, the growth was 96.1% with MALME-3M melanoma; 95.7% in the assay on MDA-MB-231 breast; 123% in the assay with RXF 393 renal; 94.5% in the assay with SF-268 CNS; 97% in the assay on SF-295 CNS; 98.4% in the assay with SF-539 CNS. Further, the growth in the assay on UACC-257 melanoma is 106%; in the assay with M14 melanoma, 102%.
For the compound `CCOC(=O)c1c(-c2ccc(O)cc2)c(C#N)c2c(C#N)c(N)nn2c1N`, the growth in the assay on NCI-H23 lung was 72.6%; in the assay on NCI-H226 lung, 69.3%; in the assay with NCI-H322M lung, 95.1%; in the assay with HOP-62 NSCLC, 66.6%; with NCI-H460 lung it was 74.3%; with HOP-92 NSCLC it was 41.7%. In addition, the growth was 39.2% in the assay with NCI-H522 lung; 80.7% with A549/ATCC NSCLC; 93% with 786-0 renal; 74.6% in the assay on COLO 205 colon; 83% in the assay with DU-145 prostate; 19.8% in the assay on K-562 leukemia. In addition, the growth in the assay on MALME-3M melanoma is 39.4%; in the assay with MDA-MB-231 breast, 67%; with RXF 393 renal it was 76.2%; with SF-268 CNS it was 71.8%; in the assay with SF-295 CNS, 79.9%; in the assay on SF-539 CNS, 66.9%. In addition, the growth is 93% in the assay with UACC-257 melanoma and 45.2% with M14 melanoma.
`C=C1C(=O)O[C@H]2[C@H]1CC/C(C=Nc1c(N)cc(F)cc1Br)=C\CC[C@@]1(C)O[C@@H]21`: the growth is 93.1% in the assay with NCI-H23 lung; 82.9% in the assay on NCI-H226 lung; 97.7% in the assay on NCI-H322M lung; 89.2% in the assay on HOP-62 NSCLC; 96.3% with NCI-H460 lung; 97.3% in the assay with HOP-92 NSCLC. Besides, the growth in the assay with NCI-H522 lung was 53.8%; in the assay with A549/ATCC NSCLC it was 78.8%; in the assay with 786-0 renal, 43.8%; in the assay with COLO 205 colon it was 38.8%; with DU-145 prostate it was 55.2%; in the assay with K-562 leukemia it was 20.3%. The growth in the assay on MALME-3M melanoma is 99.5%; in the assay on MDA-MB-231 breast, 65.1%; in the assay on RXF 393 renal, 66.3%; with SF-268 CNS, 83.1%; in the assay with SF-295 CNS it was 99.7%; with SF-539 CNS, 86.9%. In addition, the growth in the assay with UACC-257 melanoma was 81.9%; in the assay with M14 melanoma, 66.2%.
